Results on 14 compounds are retold here after PubChem BioAssay (NCI).

Experiment in all cases: NCI-60 one-dose screen, 48 h (100 = growth as untreated, 0 = no growth, -100 = all killed)
Test [1] has as its system DU-145 prostate. Conditions: 10 µM unless noted.
For test [2], the system named is K-562 leukemia. Conditions: 10 µM unless noted.
Test [3] relates to MALME-3M melanoma. Conditions: 10 µM unless noted.
Test [4] concerns MDA-MB-231 breast. Conditions: 10 µM unless noted.
Test [5] deals with RXF 393 renal. Conditions: 10 µM unless noted.
In test [6] the test system is SF-268 CNS. Conditions: 10 µM unless noted.
In test [7] the test system is SF-295 CNS. Conditions: 10 µM unless noted.
Test [8] concerns SF-539 CNS. Conditions: 10 µM unless noted.
The subject of test [9] is UACC-257 melanoma. Conditions: 10 µM.
Test [10] deals with M14 melanoma. Conditions: 10 µM unless noted.

About 83,000 compounds went through this panel and 20% of them were active in at least one assay; those are over-represented in the sample as a whole.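 Cells were grown in 96-well plates and exposed to the test compound at a single concentration for 48 hours; results are reported as percent growth, with values below 10 considered active.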 Unmarked numbers belong to inactive results. Activity calls are given as the source filed them.

As for `O=C1[C@H]2Cc3c([nH]c4ccccc34)[C@H](c3ccc(Cl)cc3)N2C(=O)CN1C1CCN(Cc2c(Cl)cccc2Cl)CC1`, the growth is 76.9% in test [1]; 6.9% (active) in test [2]; 79.6% in test [3]; 72.5% in [4]; 53.9% in test [5]; 64.2% in [6]. Further, the growth in test [7] was 86.8%; in test [8] it was 75.2%; in [9], 101%; in [10], 71.5%.
As to `Oc1ccc(CSc2nnc(-c3ccc(Oc4ccccc4)cc3)n2-c2ccccc2)c2cccnc12`, the growth in [1] is 26.5%; in test [2] it was 15.3%; in test [3] it was 11.9%; in [4], 35.8%; in [5], 21.5%; in test [6], 22.3%. In addition, the growth in test [7] is 0.102% (active); in [8], 2.32% (active); in [9] it was 0.403% (active); in test [10], -4.33% (active).
Turning to `O=C(COc1ccc(/C=C2\SC(=O)NC2=O)cc1)Nc1ccc(C(=O)/C=C/c2cc3ccccc3nc2Cl)cc1`, the growth in [1] was 88.7%; in test [2], 41%; in [3], 98.5%; in test [4], 86.6%; in [5], 1.92% (active); in test [6] it was 78.2%. Also, the growth is 75.6% in test [7], 81.5% in [8], 75.3% in test [9] and 80% in [10].
For `Clc1ccc(-c2csc(Nc3cccc(Nc4csc(-c5ccc(Cl)cc5)n4)c3)n2)cc1`, the growth in [1] is 86.2%; in test [2], 67.1%; in test [3], 98%; in test [4] it was 64.2%; in test [5], 94.4%; in [6], 79.3%. Besides, the growth is 90% in test [7], 82.8% in test [8], 102% in test [9] and 74.7% in test [10].
As for `NS(=O)(=O)c1ccc(Nc2nc(N/N=C/c3ccc(F)cc3)nc(Nc3ccccc3)n2)cc1`, the growth in test [1] is 31.1%; in test [2], 54.6%; in [3], 57.5%; in test [4], 61.8%; in [5], 57.9%; in test [6], 41.3%. Moreover, the growth in test [7] is 70.1%; in test [8] it was 62.2%; in test [9], 47.2%; in test [10] it was 57.9%.
`COc1ccc(-c2cc(-c3ccc(Cl)cc3)nc3nc(N)nn23)cc1`: the growth in test [1] was 101%; in test [2], 116%; in test [3], 118%; in [4], 104%; in test [5], 91.8%; in test [6], 89.9%. Also, the growth in test [7] is 97.3%; in test [8], 95.5%; in test [9] it was 109%; in test [10] it was 117%.
Regarding `Oc1ccc(-c2nnc(SCc3ccc(O)c4ncccc34)n2-c2ccccc2)cc1`, the growth was 24.6% in [1]; 10.8% in test [2]; 3.9% (active) in [3]; 30.1% in test [4]; -7.54% (active) in test [5]; 10.2% in [6]. The growth in test [7] is 5.53% (active); in test [8], -6.02% (active); in test [9], -4.16% (active); in [10], -28% (active).
Take `NC(=O)c1c(NC(=O)c2cccc(OC(F)(F)F)c2)sc2c1CCC(=O)C2`: the growth in test [1] is 107%; in test [2] it was 13.5%; in [3], 81.3%; in [4], 63.3%; in test [5], 36.4%; in [6], 55.7%. In addition, the growth in test [7] was 46.1%; in test [8], 25.7%; in test [9] it was 81.8%; in test [10], 37.6%.
As for `CCN1C(=O)N(CC)C2SC(N/N=C/c3ccc(OC)cc3)=NC21` (stereo not given), the growth was 11.2% in test [1]; 15.7% in test [2]; 45.8% in test [3]; 23.4% in test [4]; 19.6% in [5]; 49.7% in test [6]. Also, the growth was 8.27% (active) in [7], -8.3% (active) in test [8], 80.4% in test [9] and 3.93% (active) in [10].
Consider `N/C(=N\OC(=O)CSc1nc2ccccc2s1)c1ccc(Cl)cc1`, for which the growth was 105% in [1]; 99.1% in [2]; 105% in [3]; 92% in [4]; 122% in test [5]; 96.2% in [6]. Besides, the growth in test [7] is 104%; in test [8], 95.5%; in test [9] it was 104%; in test [10], 100%.
On to `COC(=O)Nc1ccc(-c2nc(-c3cccc(O)c3)c(-c3ccnc(Br)c3)[nH]2)cc1`, for which the growth in [1] was 62.1%; in [2], 27.9%; in test [3] it was 54.1%; in test [4], 56.6%; in [5] it was -4.89% (active); in test [6], 72.6%. Moreover, the growth in [7] is 27.8%; in [8], 52.6%; in test [9] it was 58.5%; in [10], 48.9%.
For `Oc1ccc(-c2nnc(SCc3ccc(O)c4ncccc34)o2)cc1`, the growth was 21.2% in test [1]; 14.2% in test [2]; 18.7% in [3]; 24.5% in test [4]; -3.04% (active) in [5]; 15.9% in test [6]. Moreover, the growth in test [7] was 0.187% (active); in test [8], 13.8%; in test [9], 1.45% (active); in test [10], 0.609% (active).
`N#Cc1c(NC(=O)c2ccc(F)c(Cl)c2)sc2c1CCC(=O)C2`: the growth is 25.8% in [1]; 9.06% (active) in [2]; -78.7% (active) in test [3]; -55.7% (active) in test [4]; -60.5% (active) in test [5]; 16.3% in [6]. Besides, the growth is -12.2% (active) in test [7], -56.2% (active) in [8], 2.11% (active) in [9] and -17.8% (active) in test [10].
For the compound `O=C(CN1CCN(c2cc(=O)n(-c3ccccc3)c3ccccc23)CC1)Nc1ccc([N+](=O)[O-])cc1`, the growth in test [1] was 99.8%; in [2], 71.4%; in [3], 83.9%; in [4], 77.2%; in test [5] it was 68.7%; in test [6], 89.7%. Further, the growth was 103% in test [7], 91.7% in test [8], 90.3% in test [9] and 99% in test [10].
